BRCT inh red – disrupts BRCA1 BRCT binding to phosphoprotein, red fluorophore readout. P38398. BRCT-phosphopeptide binding, red fluorescence polarization. Potency, µM (series often up to 76.9 µM), without a hit: top-dose activity change, negative = inhibition, most hits filed as inhibitors. actives 0.03% (n = 75,000). AID 892; further: on the % scale 0 is the no-effect control and ±100 the full control effect
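Fluorescence polarization: 100 nM His-tagged BRCA1 BRCT with 100 nM TAMRA-labelled phospho-BACH1 decapeptide, phosphate buffer pH 7.3 with 150 mM NaCl, DTT, 0.01% Tween 20; 12 min RT. Binding inhibition seen as FP decrease.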
Tau fil binding – binds recombinant human tau filaments; AID 596; P10636; Potency, µM (doses to about 57.1 µM), for inactives: top-dose activity change, negative = inhibition; recombinant tau filaments, thioflavin S fluorescence, 15 h; filaments grown with octadecylsulfate alongside compound; actives 2% (n = 71,000);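 further: potency means the concentration at half of the fitted maximal effect; on the % scale 0 is the no-effect control and ±100 the full control effect; actives lower thioflavin S fluorescence by blocking filaments or displacing dye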
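Assay mix: 1 uM His-tagged tau, 30 uM sodium octadecylsulfate, thioflavine S dye in HEPES/NaCl/DTT buffer. Compound is added prior to the inducer. Fluorescence after 15 h at 37 C.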
YjeE inh – YjeE (TsaE) inhibition, E. coli. P0AF67. purified YjeE enzyme, qHTS inhibition assay. Potency, µM. actives 0.05% (n = 71,000). AID 605
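Fluorescence polarization of a BODIPY Texas Red–ADP probe (2 uM) bound to purified YjeE (10 uM) was read after 15 min room-temperature incubation with compounds. Loss of polarization marks inhibitors; ADP serves as titrated control.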
Hsp90 Hop PPI – changes Hsp90-Hop TPR2A binding signal, up or down. AlphaScreen TPR2A-His6 binding biotin-Hsp90 C-terminal peptide. Potency, µM (highest dose often 57 µM), without a hit: at the top dose activity change, negative = inhibition. actives 0.44% (n = 71,000). AID 595; active means well fitted curve in either direction with a large enough effect; inconclusive means small, poorly fitted or top-dose-only effect, or another doubt; further: potency means the concentration at half of the fitted maximal effect; on the % scale 0 is the no-effect control and ±100 the full control effect
DNA Pol III inh – DNA polymerase III holoenzyme inhibition. Potency, µM (highest dose often 57.1 µM), inactives show at the highest dose activity change, negative = inhibition. actives 0.25% (n = 71,000). reconstituted DNA polymerase III holoenzyme replication, biochemical; further: potency means the concentration at half of the fitted maximal effect; on the % scale 0 is the no-effect control and ±100 the full control effect
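Reconstituted *E. coli* holoenzyme (0.35 nM Pol III, 1 nM beta, 154 nM SSB, 2 nM primase) was preincubated with compound for 15 min at RT. Synthesis on 1.4 nM ssM13Gori ran 35 min, then was stopped with PicoGreen/EDTA and read as dsDNA fluorescence.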
BRCT inh green – BRCA1 BRCT-phosphoprotein interaction inhibition; P38398; BRCA1 BRCT-phosphopeptide binding, green fluorescence polarization; Potency, µM (highest dose often 76.9 µM), for inactives: at the top dose activity change, negative = inhibition, actives largely listed as inhibitors; actives 0.05% (n = 75,000); AID 875;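 further: potency means the concentration at half of the fitted maximal effect; plate controls were peptide without protein for full effect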
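Fluorescence polarization: His-tagged BRCT (~35 kDa BRCA1 C-terminus, 250 nM) bound to 100 nM fluorescein-labeled phosphorylated 10-aa BACH1 peptide, pH 7.3 phosphate buffer with DTT and Tween 20. Compounds incubated 12 min at room temperature; inhibition read as lowered polarization.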
* marks the source's active call; other numbers are inactive results; i = inactive; ? = inconclusive; nt = not tested or not shown; [ ] = dose if it differs, or a comment. Rows were chosen to be rich in hits. Some 2.4% of all compounds tested hit in one or more screens of this group. Unless noted, the call rests on the fitted dose curve; in most records, active means well fitted curve in the direction sought with a large enough effect; inconclusive means small, poorly fitted or top-dose-only effect, or another doubt; inactive means no such curve, though single readings can be large; an effect the other way counts as inactive or inconclusive.

SMILES	BRCT inh red	Tau fil binding	YjeE inh	Hsp90 Hop PPI	DNA Pol III inh	BRCT inh green
O=C1c2ccccc2C(=O)c2c1ccc(C(=O)O)c2-c1ccc2ccccc2c1	1%[15.4 µM]	3.2µM*	i	-18%[11 µM]	-14%[11.4 µM]	-2%[15.4 µM]
CCOc1ccc2noc3c2c1C(=O)c1ccccc1-3	-1%	i	i	?	244%	4µM*
CN(C)c1ccc2nc3c(C(=O)O)cc(=O)c(O)c-3oc2c1	-2%[15.4 µM]	3%[11.4 µM]	i	-20%[11 µM]	3.2µM*	-2%[15.4 µM]
Cc1c(C(=O)Nc2ccc(N3CCOCC3)cc2)oc2ccccc12	1%	25µM*	i	-4%	-1%	-1%
COc1ccc(OC)c(Nc2cc(C(=O)NCCCN3CCOCC3)c3ccccc3n2)c1	-2%	10µM*	i	-13%	-5%	-10%
Cc1onc(-c2ccccc2Cl)c1C(=O)Nc1ccc(-n2nncc2C(C)(C)C)cc1	0%	25µM*	i	-3%	-1%	-1%
Cc1ccccc1NC(=O)Cn1c(C)nc2ccc(NC(=O)C3CC3)cc2c1=O	1%	-4%	i	-4%	-4%	1%
O=C(c1ccncc1)N1CCC2(CC1)CN(c1cccc(-c3ccccc3)c1)C2	-3%	13%	i	?	0%	-2%
Cc1cc(Cl)ccc1Nc1sc(C(=O)c2cc3cc(Cl)ccc3o2)c(N)c1C#N	1%[15.4 µM]	3.2µM*	i	-7%[11 µM]	-1%[11.4 µM]	1%[15.4 µM]
Cc1noc(COc2ccc(OCc3nc(C)no3)cc2)n1	-1%	0.79µM*	i	0%	-7%	-1%
O=C(Nc1ccccc1)N1CC[C@@]2(CCCN(C(=O)c3ccco3)C2)C1	-1%	-7%	i	-4%	-3%	-5%
CN(C)c1ccc(-c2ccc3ncnc(N(C)C)c3c2)cc1	-1%	5µM*	i	-4%	1%	0%
Cc1ccc(C23CC4CC(CC(NC(=O)N5CCN(C)CC5)(C4)C2)C3)cc1	-1%	16µM*	i	-3%	3%	-2%
CCCC(c1nnnn1CCOC)N1CCN(c2cccc(OC)c2)CC1 (stereo unspecified)	-1%	-28%	i	-7%	-1%	-1%
CN(C)c1ccc(-c2nc(N3CCNCC3)c3ccccc3n2)cc1	0%	3.2µM*	i	-7%	-10%	-1%
Cc1cccc(NC(=O)c2cc(-c3ccco3)nc3ccccc23)n1	-2%	63%	i	2%	-6%	2%
CC(C)OCCCn1c(-c2ccco2)nc2nc3ccccc3nc21	0%	16µM*	i	3%	-3%	3%
CCOc1cc(N2CCOCC2)c(OCC)cc1NC(=O)c1cc(-c2ccco2)nc2ccccc12	-1%	10µM*	i	-17%	0%	-3%
Nc1nn(S(=O)(=O)c2cccc3nsnc23)cc1-c1ccc(Br)cc1	0%	16µM*	i	?	2%	-1%
COc1ccc(C2CC(=O)c3c(O)cc(O[C@H]4OC(COC5OC(C)C(O)C(O)[C@@H]5O)C(O)C(O)C4O)cc3O2)cc1O (stereo partly specified)	1%	nt	nt	nt	nt	-1%
C[C@@H](C(=O)Nc1ccc2ccccc2c1)[C@H]1C[C@]1(C)[C@H](NS(=O)(=O)c1ccc2ccccc2c1)c1ccccc1	0%	30%	i	-6%	2%	2%
Cc1cc(NS(=O)(=O)c2ccc(NC(=O)Cc3cccs3)cc2)no1	-1%	19%	i	-3%	-1%	-5%
NC(=O)CSc1nnc(-c2cc3ccccc3o2)n1Cc1ccccc1	-2%	224%	i	-7%	-5%	-4%
O=C(Nc1ccc(C(=O)Nc2ccc(C(=O)Nc3ccc(S(=O)(=O)O)c4cc(S(=O)(=O)O)cc(S(=O)(=O)O)c34)cc2)cc1)Nc1ccc(C(=O)Nc2ccc(C(=O)Nc3ccc(S(=O)(=O)O)c4cc(S(=O)(=O)O)cc(S(=O)(=O)O)c34)cc2)cc1	56%	?	i	?	32µM*	-8%
S=C([S-])NCCNC(=S)[S-].[Zn+2]	-26%	15%	i	16µM*	0.4µM*	0%
SMILES	BRCT inh red	Tau fil binding	YjeE inh	Hsp90 Hop PPI	DNA Pol III inh	BRCT inh green
C=CCSc1nnc2nc3c(nn12)c1cc(C)ccc1n3CC=C	-2%	6.3µM*	i	-18%	-8%	-2%
CC1CCC2C(C)(C)C3CC12CC[C@]3(C)O (stereo partly specified)	-1%	nt	nt	nt	nt	-7%
CCCC(=O)c1cc2cc(Cl)ccc2oc1=O	-2%	148%	i	?	4%	-1%
CC(C)(CO)[C@H](O)C(=O)NCCCO	0%[34.4 µM]	-2%[25.6 µM]	i	-1%[26 µM]	-3%[25.6 µM]	0%[34.4 µM]
CCc1ccc(NC(=O)Nc2cccs2)cc1	0%	25µM*	i	-14%	-5%	-4%
O=C(O)[C@@H]1[C@@H](C(=O)NCc2ccncc2)[C@@H]2C=C[C@@H]1O2	1%[15.4 µM]	5%[11.4 µM]	i	-2%[11 µM]	-7%[11.4 µM]	0%[15.4 µM]
CC(/C=C/C=C(C)/C=C/C(=O)O)=C\C=C\C=C(C)\C=C\C=C(C)\C=C\C(=O)O	-3%	3.2µM*	i	0%	2.5µM*	-5%
Cc1ccc(-c2noc(CN(C(=O)CCCCCN3C(=O)c4ccccc4C3=O)C(C)C)n2)cc1	-3%	?	i	6%	-2%	-1%
COCCCn1c2nc3ccccc3nc2c2c(=O)n(Cc3ccc(Cl)cc3)cnc21	0%	-15%	i	-2%	-10%	-3%
FC(F)(F)c1ccccc1-c1ccc2ncnc(NCc3cccnc3)c2c1	0%	5%	i	-5%	0%	-2%
COc1ccc(NC(=O)Nc2ccc3nccnc3c2)cc1	1%	3.2µM*	i	-9%[11 µM]	-4%[11.4 µM]	-1%
CCC(C)n1cnc2c(c1=O)c1nc3ccccc3nc1n2-c1ccc2c(c1)OCCO2 (stereo unspecified)	-4%	-10%	i	0%	-4%	-2%
COc1ccc2nc(SCC(=O)Nc3ccc(S(=O)(=O)N4CCCC4)cc3)c(C#N)cc2c1	1%	25%	i	-5%	-1%	5%
COc1ccccc1N1CCN(CCCCN2C(=O)CCC2=O)CC1	-1%	?	i	-11%	-7%	-3%
C=CC[C@@H]1C=C[C@@H](O/N=C2/[C@H]3O[C@@H]3[C@@H](O)[C@H]3[C@H]2CCn2c(=O)n(-c4ccccc4)c(=O)n23)[C@@H](CO)O1	-3%[15.4 µM]	nt	nt	nt	nt	1%[15.4 µM]
CCn1c2ccccc2c2nnc(SCc3ccc(C(=O)OC)o3)nc21	0%	32µM*	i	?	0%	0%
Cc1cc(=S)[nH]c2ccccc12	1%	7%	i	3%	-3%	-1%
O=C1c2ccccc2C(=O)C1c1ccc2ccccc2n1	-1%	0.63µM*	i	?	-22%	3%
Cc1cc2cc(CNC(=O)c3cccs3)ccc2n1C	-10%	25µM*	i	-15%	-10%	-2%
